High-throughput results (PubChem BioAssay)
ASK1 inh: inhibitors of human ASK1 kinase | Q99683 | AID 1159602 | AlphaScreen MKK6 phosphorylation by ASK1, luminescence | inhibition, % at 7.44 µM | 0.99% of 22,000 active; in the data active = inhibition above about 35%
Target sequence (Q99683 whole entry, looked up): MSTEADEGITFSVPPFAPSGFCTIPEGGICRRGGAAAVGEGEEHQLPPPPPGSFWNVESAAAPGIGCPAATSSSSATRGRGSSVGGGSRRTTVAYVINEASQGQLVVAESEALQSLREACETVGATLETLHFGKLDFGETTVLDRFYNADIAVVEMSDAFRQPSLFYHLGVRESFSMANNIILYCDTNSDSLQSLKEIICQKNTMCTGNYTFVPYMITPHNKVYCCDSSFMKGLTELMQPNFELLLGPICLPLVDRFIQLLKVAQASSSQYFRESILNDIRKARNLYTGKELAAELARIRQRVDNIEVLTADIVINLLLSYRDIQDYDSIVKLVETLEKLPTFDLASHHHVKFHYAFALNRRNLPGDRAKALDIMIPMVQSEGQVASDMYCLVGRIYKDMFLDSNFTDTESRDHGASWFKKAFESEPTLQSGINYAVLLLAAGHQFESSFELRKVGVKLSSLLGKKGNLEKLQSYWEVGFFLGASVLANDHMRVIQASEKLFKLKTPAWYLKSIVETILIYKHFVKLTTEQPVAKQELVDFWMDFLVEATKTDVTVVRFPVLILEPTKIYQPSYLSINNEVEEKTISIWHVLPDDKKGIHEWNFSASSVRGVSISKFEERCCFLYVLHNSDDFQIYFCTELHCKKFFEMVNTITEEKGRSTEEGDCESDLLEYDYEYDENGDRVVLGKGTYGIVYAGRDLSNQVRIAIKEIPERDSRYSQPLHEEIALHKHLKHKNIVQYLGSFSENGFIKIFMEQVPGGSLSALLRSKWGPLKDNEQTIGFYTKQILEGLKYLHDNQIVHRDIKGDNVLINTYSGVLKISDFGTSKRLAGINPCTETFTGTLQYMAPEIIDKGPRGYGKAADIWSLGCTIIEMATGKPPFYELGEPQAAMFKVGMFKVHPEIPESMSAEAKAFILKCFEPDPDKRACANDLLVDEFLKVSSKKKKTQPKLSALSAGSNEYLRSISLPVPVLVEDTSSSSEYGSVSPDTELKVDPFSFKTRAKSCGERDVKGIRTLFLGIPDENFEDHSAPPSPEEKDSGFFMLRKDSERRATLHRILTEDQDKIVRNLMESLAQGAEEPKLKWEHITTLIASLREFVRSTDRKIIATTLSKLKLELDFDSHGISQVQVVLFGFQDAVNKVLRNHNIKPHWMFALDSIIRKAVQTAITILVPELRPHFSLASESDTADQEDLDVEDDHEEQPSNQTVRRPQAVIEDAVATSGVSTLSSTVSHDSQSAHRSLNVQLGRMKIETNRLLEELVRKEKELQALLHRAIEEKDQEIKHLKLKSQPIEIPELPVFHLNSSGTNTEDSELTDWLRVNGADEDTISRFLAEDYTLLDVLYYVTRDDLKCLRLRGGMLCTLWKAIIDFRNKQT
ULK1 primary: inhibitors of human ULK1 kinase; O75385; inhibition, % at 5.96 µM; AlphaScreen Atg13 phosphorylation by ULK1, luminescence; 1.9% of 30,000 active; AID 1259251; in the data active = inhibition above about 43%
A number is an active result; - = inactive; . = no result shown. This is a sample that favours compounds with a hit; in the whole collection about 2.5% have one here.

SMILES	ASK1 inh	ULK1 primary
CCCNc1nc(-c2ccc(C(=O)N3CCN(C)CC3)cc2)ncc1C	-	-
CCC(=O)N/N=C/c1ncccc1Oc1nc(OC)cc(OC)n1	.	-
OC[C@H]1OC([S-])[C@H](O)[C@@H](O)[C@@H]1O.[Au+] (stereo not given in full)	.	66
COc1ccc(CCNc2cc(C)nc(Nc3ccc(N4CCOCC4)cc3)n2)cc1	-	-
FC(F)(F)c1cc(-c2ccnc(Nc3ccc(N4CCOCC4)nc3)n2)cc(N2CCOCC2)c1	-	-
CC(=O)NC(=S)Nc1ccc(NC(=S)NC(C)=O)cc1	.	-
CC(C)N(CCNc1nc(Nc2ccc3ncccc3c2)nc2nc[nH]c12)C(C)C	-	-
COc1cc(Nc2nc(Nc3ccc4c(c3)OCO4)c3[nH]cnc3n2)cc(OC)c1OC	-	52.2
COc1cc(N2CCOCC2)ccc1Nc1cc(Nc2ccccc2S(=O)(=O)NC(C)C)c(C(F)(F)F)cn1	-	-
COc1cc(Nc2nc(Nc3cccc(N(C)C)c3)ncc2C)cc(OC)c1OC	-	62.9
CNC(=O)c1ccccc1Nc1cc(NC(=O)Cc2cccc(OC)c2)ncc1C(F)(F)F	-	55
NC(=O)c1ccccc1Nc1nc(Nc2ccc(N3CCOCC3)c(F)c2F)ncc1Cl	-	-
Cc1ccc(-c2cccc3cnc(Nc4ccc(C(=O)N5CCOCC5)cc4)nc23)cn1	-	58
CS(=O)(=O)Cc1ccc(-c2ccnc(Nc3ccc(S(N)(=O)=O)cc3)n2)cc1	-	50
c1ccc(Nc2nc(N3CCc4ccccc4C3)nc3c2ncn3C2CCCCC2)cc1	-	-
Nc1cccc(-c2nc(Nc3ccc(Oc4ccccc4)cc3)c3ncn(Cc4ccc(C(F)(F)F)cc4)c3n2)c1	-	-
CC(C)n1cnc2c(Nc3ccc(N4CCOCC4)cc3)nc(Nc3cccc(N(C)C)c3)nc21	-	-
Nc1ccc(O)c(C(=O)O)c1	.	54.6
CC(C)n1cnc2c(Nc3ccccc3)nc(Cl)nc21	-	-
COc1cc(Nc2nc(NC3CC3)c3[nH]cnc3n2)cc(OC)c1OC	-	62.3
CN1CCN(C(=O)c2ccc(-c3nc(NCCc4ccc(O)cc4)c4ncn(CCN5CCCC5=O)c4n3)cc2)CC1	-	-
CC(C(=O)Nc1cnn(-c2cccc(C(=O)Nc3ccc(N4CCOCC4)cc3)c2)c1)c1ccccc1 (stereo not given)	-	-
CCCNc1ccnc(-c2cccc(C(C)=O)c2)n1	-	-
Cn1cc(-c2ccc3cnc(Nc4ccccc4)cc3c2)cn1	-	65.7
O=C(Nc1ccccc1)Nc1cnn(-c2ccc3c(c2)C(Nc2ccc(N4CCOCC4)cc2)CCC3)c1 (stereo not given)	-	45
SMILES	ASK1 inh	ULK1 primary
NCCc1ccc(O)c(O)c1	.	74
CCOc1ccccc1/C=C(\NC(=O)c1ccccc1)C(=O)N1CCCCCC1	.	-
COc1cc(Nc2ncc(C)c(NC3CC3)n2)cc(OC)c1OC	-	64.7
COc1ccc(CCNc2cc(C)nc(-c3ccc(OC)nc3)n2)cc1	-	-
O=S(=O)(NCc1ccccc1)c1ccc(-c2ncnc3[nH]ccc23)cc1	-	45
CCN(CC)CCNC(=O)c1ccc(Nc2cc(Nc3ccccc3C(=O)NC)c(C(F)(F)F)cn2)c(OC)c1	-	89.9
CNC(=O)c1ccccc1Nc1cc(Nc2ccc(C(=O)N(C)C)cc2OC)ncc1C(F)(F)F	-	88.3
O=C(Nc1ccc(N2CCOCC2)cc1)c1cc(NCCCN2CCCC2=O)nc2ccccc12	-	51
CS(=O)(=O)Nc1cccc(-c2ccnc(Nc3cccc(S(N)(=O)=O)c3)n2)c1	-	-
COc1cc(Nc2nc(NCc3ccc4c(c3)OCO4)nc3nc[nH]c23)cc(OC)c1OC	-	-
CNC(=O)c1ccccc1Nc1cc(Nc2ccc(N3CCC(N(C)C)C3)cc2OC)ncc1C#N (stereo not given)	-	91
NC(=O)c1ccccc1Nc1nc(Nc2ccc(N3CCOCC3)cc2F)ncc1Cl	-	83
COc1cc2nc(-c3ccc(N4CCOCC4)nc3)nc(N)c2cc1OC	-	-
CC(C)N(CCNC(=O)C1CCN(c2ccc(N3CCCC3CO)nn2)CC1)C(C)C (stereo not given)	-	55.6
COc1ccc(-c2ccc(C(N)=O)s2)cc1	-	-
CCCNc1ncnc2nc(-c3ccccc3)[nH]c12	-	-
COc1ccc(Nc2nccc(-c3cc(C#N)cc(N4CCOCC4)c3)n2)cc1	-	-
NC(=O)c1ccccc1Nc1nc(Nc2ccc(N3CCCC3=O)cc2)ncc1Cl	-	92
c1ccc(CNc2cc(NCc3ccc4c(c3)OCO4)ncn2)cc1	-	-
O=c1c(O)c(-c2ccc(O)c(O)c2)oc2cc(O)cc(O)c12	.	46
c1ccc(CN2CCC(Nc3nc(Nc4ccc(N5CCOCC5)cc4)nc4c3ncn4-c3ccccc3)CC2)cc1	-	-
CC(C)n1cnc2c(NCCCN3CCOCC3)nc(-c3ccccc3)nc21	-	-
COc1ccc(CCNC(=O)c2ccnc(Nc3ccc4ncccc4c3)c2)cc1	-	-
Cc1cnc(Nc2ccc(N3CCOCC3)cc2)nc1Nc1ccccc1	-	-
O=C1c2cccc(O)c2C(=O)c2c(O)cccc21	.	-
SMILES	ASK1 inh	ULK1 primary
COc1ccc(-c2nccc(Nc3ccccc3)n2)cn1	-	-
CC(C)NC1CCC(Nc2cc(Nc3ccccc3C(N)=O)c(C(F)(F)F)cn2)CC1 (stereo not given)	-	-
CC(O)c1ccc(Nc2nccc(-c3ccc(NS(C)(=O)=O)cc3)n2)cc1 (stereo not given)	-	69
CC(=O)Nc1ccc(/C=C2/SC(=O)NC2=O)cc1	.	-
O=C(Nc1ccc(N2CCOCC2)cc1)c1cnc(NCCCN2CCCC2=O)s1	-	56
FC(F)(F)c1ccc(Cn2cnc3c(NC4CC4)nc(Nc4ccc(N5CCOCC5)cc4)nc32)cc1	-	-
O=C(NCCN1CCOCC1)c1ccnc(-n2ncc3cc(Nc4cccnc4)ccc32)c1	-	-
CNC(=O)c1ccccc1Nc1cc(NC(=O)Cc2c(Cl)cccc2Cl)ncc1C(F)(F)F	-	-
O=C(NCc1nnnn1-c1ccc(F)cc1)c1c(F)cccc1F	.	-
CNC(=O)c1cc(F)c(F)cc1Nc1cc(Nc2ccc(N3CCOCC3)cc2OC)ncc1C(F)(F)F	-	69
Cc1nc2cc(-c3ccnc(Nc4cccc(C(=O)NC(C)C)c4)n3)ccc2c(=O)n1C1CC1	-	-
Cc1cc(NCCc2ccc(O)cc2)nc(Nc2cccnc2)n1	-	-
CS(=O)(=O)Nc1ccc(-c2ccnc(Nc3cccc(S(N)(=O)=O)c3)n2)cc1	-	58
O=C(NCCOc1ccccc1)c1ccnc(N2CCc3ccccc3C2)c1	-	-
COc1ccc(-c2cc(NCc3nc4ccccc4[nH]3)ncn2)cn1	-	-
CCC(=O)/C=C/n1c(=S)oc2ccccc21	.	48.4
c1ccc(OCCNc2nc(-c3ccccc3)nc3nc[nH]c23)cc1	-	-
Cc1cccnc1N1C(=O)C2CCCCC2C1=O (stereo not given)	.	-
COc1ccc(C)cc1NC(=O)Nc1cnn(-c2cccc(C(=O)Nc3cc(OC)c(OC)c(OC)c3)c2)c1	-	-
COc1cc(Nc2ncc(C(=O)NCc3ccccc3)s2)cc(OC)c1OC	-	-
Cc1ncccc1Nc1ccc2c(cnn2-c2cc(C(=O)NCCN3CCOCC3)ccn2)c1	-	-
Cc1ccc(-c2cccc3cnc(Nc4cccc(C(=O)N5CCN(C)CC5)c4)nc23)cn1	-	62
COc1cc(Nc2ncc(C)c(NCCOc3ccccc3)n2)cc(OC)c1OC	-	63.5
Cn1cc(-c2ccc3cnc(Nc4ccc(-n5cnc(N6CCOCC6)n5)cc4)cc3c2)cn1	-	73.7
Cc1cc(NCc2cccc(C(F)(F)F)c2)nc(Nc2ccc(C(F)(F)F)cc2)n1	-	-
NC(=O)c1ccccc1Nc1nc(Nc2ccc(F)cc2)ncc1Cl	-	85
Cc1nc(C)n(-c2ccc(Nc3cc(-c4cnn(C)c4)ccn3)cc2)n1	-	-
